Assay outcomes deposited in PubChem BioAssay by National Center for Advancing Translational Sciences (NCATS).
Rows were chosen to be rich in hits. Some 12% of all compounds tested hit in one or more screens of this group.
JMJD2A Tudor = inhibitors of human JMJD2A Tudor domain | AlphaScreen JMJD2A-Tudor / H3K4me3 peptide binding | Potency, µM (highest dose often 114 µM), for the others: top-dose activity change, negative = inhibition, most hits filed as inhibitors | O75164 | AID 504339 | 390,000 tested, 4.4% active; note: % is set by controls: 0 for no effect and ±100 for the full control effect; nearly all actives have a fitted effect of over 50% in size
HP1b binding inh = blocks HP1-beta chromodomain binding to methylated histone tails | P83916 | AlphaScreen HP1-beta / biotin-H3K9me3 peptide binding | Potency, µM (top dose mostly 114 µM), for the others: top-dose activity change, negative = inhibition, hits mostly inhibitors | 390,000 tested, 0.56% active | AID 540317; note: nearly all actives have a fitted effect of over 70% in size
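AlphaScreen: HP1-beta (50 nM) preformed 30 min with biotin-H3(1-18)K9me3 peptide (50 nM) in PBS pH 7.4, 0.01% Tween-20. Compound added for 30 min at RT, then streptavidin donor/nickel chelate acceptor beads (10 ug/mL) for 30 min.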
G9a inh = inhibitors of human histone lysine methyltransferase G9a. Potency, µM (series often up to 102 µM), for the others: top-dose activity, negative = inhibition, most hits filed as inhibitors. AID 504332. G9a H3K9 monomethylation, AlphaScreen, 2 h. Q96KQ7. 350,000 tested, 8.8% active; note: % is set by controls: 0 for no effect and ±100 for the full control effect; nearly all actives have a fitted effect of over 75% in size
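AlphaScreen detection with an anti-monomethyl H3K9 antibody quantified product after a 2 h room-temperature reaction containing 500 nM biotinylated H3K9 peptide, 20 µM SAM and 20 nM enzyme, which had been preincubated 15 min with compound.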
L3MBTL1 block = L3MBTL1 (human) inhibition | Q9Y468 | AlphaScreen L3MBTL1–H3K9me1 peptide binding | Potency, µM (series often up to 57.1 µM), inactives show at the highest dose activity, negative = inhibition, usual class: inhibitors | 230,000 tested, 0.66% active; note: % is set by controls: 0 for no effect and ±100 for the full control effect; nearly all actives have a fitted effect of over 60% in size
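First, the protein-peptide complex forms for 30 min at room temperature (L3MBTL1 50 nM, biotinylated H3K9me1 peptide 75 nM). Next, compounds are pin-transferred and incubated 30 min. Finally, AlphaScreen beads are added and read after 30 min.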
BAZ2B inh = blocks human BAZ2B | Q9UIF8 | AlphaScreen BAZ2B-H3K14Ac peptide displacement | Potency, µM (series often up to 114 µM), inactives show top-dose activity change, negative = inhibition, actives largely listed as inhibitors | 360,000 tested, 4.4% active; note: % is set by controls: 0 for no effect and ±100 for the full control effect; nearly all actives have a fitted effect of over 60% in size
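Multi-concentration screen (max 110 uM) measuring displacement of acetylated histone H3 peptide from BAZ2B by AlphaScreen, using 50 nM protein, 50 nM peptide and 10 ug/mL streptavidin donor plus Ni-chelate acceptor beads.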
Sfp PPTase inh = blocks B. subtilis Sfp PPTase activity | Q9F4F7 | Biochemical Sfp PPTase activity, qHTS | Potency, µM, without a hit: largest response in the series, negative = inhibition, usual class: inhibitors | 310,000 tested, 3.5% active;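 note: the enzyme is Sfp with the accession as filed and its product quenches rhodamine fluorescence; 0% = enzyme reaction without inhibitor and -100% = no enzyme wells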
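With Hepes-Na pH 7.6 buffer containing 10 mM MgCl2, Sfp (15 nM) modified BHQ-2-YbbR (12.5 uM) using rhodamine-CoA (5 uM). Two reads 30 minutes apart at 525/598 nm yielded each well's rate.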
An asterisk follows results filed as active; [ ] = another dose, or the depositor's remark. Calls come from the whole dose curve; as a rule, active = well fitted curve in the direction sought with a large enough effect; inconclusive = small, poorly fitted or top-dose-only effect, or another doubt; inactive = no such curve, though single readings can be large; an effect the other way counts as inactive or inconclusive. Potency is the fitted concentration of half-maximal effect.

Screening Cc1cc(OCC(=O)OCC(=O)N2c3ccccc3NC(=O)C2(C)C)ccc1Cl returned JMJD2A Tudor inconclusive, HP1b binding inh 2.1%, G9a inh 18.4%[12.7 µM], L3MBTL1 block inconclusive and BAZ2B inh 79.4µM*.
For COc1ccc(C[C@@H](NS(=O)(=O)c2ccc(C(=O)O)cc2)C(=O)O)cc1 the results were JMJD2A Tudor -8.3%, G9a inh -14.5%[12.7 µM], L3MBTL1 block 1.1%, BAZ2B inh -3.8% and Sfp PPTase inh 10.5%.
CC(=O)OCC1=C(C(=O)O)N2C(=O)C(NC(=O)C(C)Cn3nc(C)c(Cl)c3C)C2SC1 (stereo not given) was read as JMJD2A Tudor -28.9%, HP1b binding inh -9.1%, G9a inh 39.8µM*, BAZ2B inh 56.2µM* and Sfp PPTase inh -10.2%.
`O=C1NN(c2ccccc2)C(=O)/C1=C/c1cccs1` gave G9a inh -10.9%[59 µM], L3MBTL1 block -14.6%, BAZ2B inh inconclusive and Sfp PPTase inh 9.1%.
Screening CCC(Sc1nc(-c2ccccc2)[nH]c1S(=O)(=O)c1ccc(C)cc1)C(=O)O (stereo not given) returned JMJD2A Tudor -11.6%, HP1b binding inh 39.1%, G9a inh 12.6µM* and BAZ2B inh -12.6%.
`O=C(Cc1ccc(Cl)cc1)NC1CCCN(Cc2ccccc2F)C1` (stereo not given) gave JMJD2A Tudor 2.0%, HP1b binding inh 53.4%, G9a inh 10.8%, L3MBTL1 block 2.7%, BAZ2B inh -29.6% and Sfp PPTase inh 5.0%.
Screening CC(C)(C)OC(=O)N1CCC(c2c(C(=O)N3CCN(c4ccccc4)CC3)cnn2-c2ccccc2)CC1 returned JMJD2A Tudor -29.1%, HP1b binding inh -9.1%, G9a inh inconclusive and BAZ2B inh 0.9%[57.1 µM].
CCOC(=O)c1cc(S(=O)(=O)N2CCN(c3cc(Cl)ccc3C)CC2)[nH]n1 was read as JMJD2A Tudor inconclusive, HP1b binding inh 16.3%[57 µM], G9a inh 12.6µM* and BAZ2B inh inconclusive.
Screening CC(C(=O)Nc1ccccc1C(=O)N1CCCC1)n1nnc2ccccc21 (stereo not given) returned JMJD2A Tudor -11.2%, HP1b binding inh 3.0%, G9a inh 17.8µM*, L3MBTL1 block -4.1%, BAZ2B inh 5.5% and Sfp PPTase inh -7.7%.
Screening CCOC(=O)c1c(C)oc2nc(C)nc(Nc3cc(C)cc(C)c3)c12 returned JMJD2A Tudor -8.4%, HP1b binding inh 27.6%, G9a inh -18.7%[59 µM] and BAZ2B inh -6.2%[57.1 µM].
`Cc1ccc(-c2nnn(CC(=O)N(Cc3ccco3)C(C(=O)NC(C)(C)C)c3cccs3)n2)o1` (stereo not given) gave JMJD2A Tudor -25.4%, HP1b binding inh 20.1%, G9a inh 12.6µM*, L3MBTL1 block -13.8%, BAZ2B inh inconclusive and Sfp PPTase inh inconclusive.
Screening CC1CCN(c2nc(-c3ccco3)c3c(c2C#N)CC(C)(C)OC3)CC1 returned JMJD2A Tudor 0.7%, HP1b binding inh 33.0%, G9a inh inconclusive, L3MBTL1 block -16.0%, BAZ2B inh 10.1% and Sfp PPTase inh 14.1µM*.
COCCn1c(-c2ccc(Br)cc2)csc1=Nc1cccnc1 was read as JMJD2A Tudor 44.7µM*, HP1b binding inh inconclusive, G9a inh 39.8µM*, L3MBTL1 block -6.2%, BAZ2B inh 11.2µM* and Sfp PPTase inh -3.5%.
For c1ccc(-c2nc(N3CCCC3)nc3ccccc23)cc1 the results were JMJD2A Tudor 231.8%[57.1 µM], HP1b binding inh 336.9%, G9a inh inconclusive, L3MBTL1 block 47.0%, BAZ2B inh 42.1% and Sfp PPTase inh 39.8µM*.
For COc1ccccc1N1CCN(C(=O)c2ccc([N+](=O)[O-])s2)CC1 the results were JMJD2A Tudor -19.6%, HP1b binding inh -4.3%, G9a inh 44.7µM*, L3MBTL1 block -5.6%, BAZ2B inh -5.1% and Sfp PPTase inh 1.6%.
Screening CCCCc1nc2ccccc2n2c(-c3ccc(OC)cc3)c3c(=O)n(C)c(=O)n(C)c3c12 returned JMJD2A Tudor 10.3%, HP1b binding inh 96.9%, G9a inh 47.3%[59 µM] and BAZ2B inh 26.2%.
`COc1ccc(CCNC(=O)CSc2cn(CCNC(=O)c3ccccc3F)c3ccccc23)cc1OC` gave JMJD2A Tudor -9.7%, HP1b binding inh 47.9%, G9a inh 29.7%[59 µM] and BAZ2B inh 10.3%.
Screening O=C(COc1ccccc1)NC1=NCCS1 returned JMJD2A Tudor -16.4%, HP1b binding inh 17.6%, G9a inh -38.9%[59 µM], BAZ2B inh -14.0% and Sfp PPTase inh 13.3%.
